Compound activity: PubChem, National Center for Advancing Translational Sciences (NCATS)
KB-3-1 cytotox: KB-3-1 parental cell cytotoxicity | KB-3-1 viability, CellTiter-Glo ATP luminescence, 72 h | Potency, µM (titrated, usually from 46.1 µM), actives largely listed as cytotoxic | 1.4% of 400,000 active | AID 1347075; note: % is set by controls: 0 for no effect and ±100 for the full control effect; nearly all actives have a fitted effect of over 60% in size
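KB-3-1 parental drug-naive adenocarcinoma cells in DMEM/10% FBS, incubated 72 h at 37 C with pin-transferred compounds across a concentration series. Viability by CellTiter-Glo luminescence; concentration-response curves fitted after normalization.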
SW480 rerep: DNA re-replication induction in SW480 cells. 1.8% of 340,000 active. Potency, µM (titrated, usually from 46.1 µM), inactives show at the top dose re-replication activation, actives largely listed as activators. SW480 DNA re-replication, Hoechst DNA content imaging, 48 h; note: % of control where 0% means no effect; nearly all actives have a fitted effect of over 55% in size
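SW480 cells exposed to compounds for 48 hr at 37 C, 5% CO2, then Hoechst-stained 40 min. Nuclear DNA content imaged by fluorescence scanning (405 nm excitation, 500-530 nm emission); re-replication scored as increased high-intensity nuclei.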
HT1080 IDH1KD tx: kills HT-1080 cells with IDH1 knockdown; AID 686971; Potency, µM (titrated, usually from 46.1 µM), for the others: top-dose activity, negative = toxicity, actives largely listed as cytotoxic; 2% of 360,000 active; HT-1080 IDH1 knockdown viability, ATP luminescence, 48 h;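 note: 0% = DMSO wells and -100% = cell-free medium wells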
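Using the IDH1-knockdown HT-1080 line run in the same batch and compound series as the NT line, viability after 48 h at 37 °C was determined by CellTiter-Glo luminescence and expressed as % activity.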
KB-V1 cytotox: kills drug-selected multidrug resistant KB-V1 cells; KB-V1 MDR cells viability, CellTiter-Glo, 72 h; AID 1347076; 3.4% of 400,000 active; Potency, µM (titrated, usually from 46.1 µM), hits mostly cytotoxic; note: % is set by controls: 0 for no effect and ±100 for the full control effect; nearly all actives have a fitted effect of over 60% in size
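Luminescent ATP read-out (CellTiter-Glo, 10 min) measures survival of drug-selected KB-V1 MDR cells after 72 h, 37 degrees C compound exposure. Medium: phenol-red-free DMEM, 10% FBS. Values from fitted concentration-response curves.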
HT1080NT lethal: kills 2HG-producing HT-1080-NT fibrosarcoma cells. HT-1080-NT fibrosarcoma viability, CellTiter-Glo ATP luminescence, 48 h. Potency, µM (series often up to 46.1 µM), for the others: at the highest dose activity, negative = less viability, most hits filed as cytotoxic. 1.6% of 360,000 active. AID 686970;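 note: NT is the 2HG producing partner of a matched IDH1 knockdown line; 0% = DMSO-treated cells and -100% = media-only wells without cells; nearly all actives have a fitted effect of over 55% in size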
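Viability of the 2HG-overproducing fibrosarcoma line after 48 hours of compound exposure at 37 degrees C was determined by luminescence with CellTiter-Glo, and concentration-effect curves were then fitted and categorized.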
MCF10A rereplic: inducers of DNA re-replication in MCF 10A breast cells; 2.9% of 350,000 active; AID 624296; MCF 10A DNA re-replication, Hoechst nuclear intensity, 48 h; Potency, µM (highest dose often 46.1 µM), without a hit: at the top dose activity, positive = re-replication, usual class: activators; note: % of control where 0% means no effect; nearly all actives have a fitted effect of over 50% in size
Active calls of the source: *; i = inactive; u = inconclusive; x = no result given; [ ] = another dose, or the depositor's remark. A selection: hits, their analogues and other compounds. The true share with any hit is near 7.9%. Calls come from the whole dose curve; as a rule, active = well fitted curve in the direction sought with a large enough effect; inconclusive = small, poorly fitted or top-dose-only effect, or another doubt; inactive = no such curve, though single readings can be large; an effect the other way counts as inactive or inconclusive. Potency is the fitted concentration of half-maximal effect.

SMILES | KB-3-1 cytotox | SW480 rerep | HT1080 IDH1KD tx | KB-V1 cytotox | HT1080NT lethal | MCF10A rereplic
COc1ccc(C(=O)/C=C2/c3ccccc3CC(C)(C)N2C)cc1 | i | u | 6.3µM* | i | 6.3µM* | u
CC(=O)NC(c1ccccc1)c1nc(-c2cnc3ccccc3c2)cs1 (configuration not stated) | u | x | 3% | i | 3% | x
CC(C)(C)c1ccccc1NC(=O)CN1C(=O)NC2(CCCCCC2)C1=O | x | 1% | 1% | x | 9% | -16%
Cc1ccc(C)c(NC(=O)CSc2nnc([C@@H]3CCCN3C(=O)OC(C)(C)C)o2)c1 | i | 0% | -2% | i | -4% | -3%
CC(C)=CCC[C@H](C)C[C@@H]1Cc2[nH][nH]c(=O)c2[C@H](c2ccc(F)cc2)O1 | i | x | -3% | i | -14% | x
CCN1C(=O)/C(=C/c2nc3ccccc3c(=O)n2-c2ccccc2)c2ccccc21 | 23µM* | u | -6% | i | -12% | u
COc1cc(CNc2nc3ccccc3n2Cc2ccccc2)ccc1O | i | x | -9% | i | -1% | x
Cn1c2c(c3ccccc31)CCN(CCCCN1CCN(c3ccccc3)CC1)C2=O | i | u | u | 5.8µM* | -14% | u
CCOc1ccc(Nc2oc(-c3ccc(Cl)cc3)nc2C#N)cc1 | u | u | u | u | -28% | 21µM*
O=C1CCCC2=C1C1(CCOCC1)N=C(Nc1nc3ccccc3o1)N2 | i | x | x | i | x | x
COC(=O)c1ccc(NS(=O)(=O)c2ccc3c(c2)n(C)c(=O)c(=O)n3C)cc1 | i | x | x | u | x | x
Cc1nc2ccc(S(=O)(=O)N(CC(=O)Nc3cccc(F)c3)Cc3ccccc3)cc2s1 | i | x | x | i | x | x
COc1ccc(C(O)P(=O)(OCC(C)C)OCC(C)C)c(OC)c1 (configuration not stated) | i | -3% | 11% | 16µM* | 13% | -2%
O=C(Nc1nc(-c2ccco2)c(-c2ccco2)s1)c1cnccn1 | i | 5% | u | 2.1µM* | -23% | 7%
CC(=O)c1ccc(NS(=O)(=O)c2cc(-c3cnc(C4CC4)o3)ccc2C)cc1 | u | u | u | u | 21µM* | u
C=CCSc1n[nH]c(-c2ccc(OCCC)cc2)n1 | i | u | 8.9µM* | i | 7.1µM* | -6%
Cc1ccc(CN2CCSc3ccc(C(=O)N4CCN(c5ncccn5)CC4)cc32)cc1 | 21µM* | u | 9% | 21µM* | 4%[9.24 µM] | u
O=C(Nc1ccc(Cl)c(S(=O)(=O)N2CCCCC2)c1)c1ccncc1 | i | 2% | -13% | u | u | 12%
Cc1ccc(N=C2SC(C(=O)Nc3ccc(OC(F)(F)F)cc3)C(N)=C2C(=O)Nc2c(C)cc(C)cc2C)cc1 (configuration not stated) | u | 12% | 18µM* | u | 15µM* | 3.7µM*
Cc1cc(S(=O)(=O)N2CCCOC2CNC(=O)C(=O)NCc2ccco2)ccc1F (configuration not stated) | i | u | -4% | u | 16% | 8.2µM*
CC(C)OC(=O)C(C(=O)C(F)(F)F)c1cc(NS(=O)(=O)c2ccc3ccccc3c2)c2ccccc2c1O (configuration not stated) | i | u | 12µM* | i | 8.2µM* | u
CCOC(=O)c1c(/N=C/N(C)C)sc(C)c1C | i | -7% | 14% | i | -2% | 1%
Cc1cc(-c2ccc(C)c(S(=O)(=O)NCC3CCN(Cc4ccc(F)cc4)CC3)c2)on1 | u | 2.9µM* | u | i | u | 13%
COc1ccccc1NC(=O)c1ccccc1NC(=O)c1ccccc1 | i | x | x | i | x | x
O=C(Nc1ccc(Cl)cc1C(=O)NCC1CCCO1)c1ccco1 (configuration not stated) | u | -3% | -1% | 8.2µM* | 1% | u
SMILES | KB-3-1 cytotox | SW480 rerep | HT1080 IDH1KD tx | KB-V1 cytotox | HT1080NT lethal | MCF10A rereplic
COc1ccc(F)cc1CSc1nnnn1-c1ccc(O)cc1 | i | 10% | -24% | 16µM* | -29% | 13%
O=C(COC(=O)c1ccc(Cl)nc1)Nc1ccc(N2CCCCC2)cc1 | i | -4% | -2% | i | 0% | 6%
Cc1nnc(NC(=O)c2csc3c2CCC(C)C3)s1 (configuration not stated) | i | -41% | 2% | i | -1% | -8%
O=C(Nc1ccccc1Cc1ccccc1)c1ccncc1 | i | -3% | 0% | i | 14% | -1%
CC(=O)Nc1ccc(NS(=O)(=O)c2cc(-c3cnc(C4CC4)o3)ccc2C)cc1 | i | -6% | -6% | u | -4% | -5%
CNC(=O)c1c(NC(=O)c2ccc(S(=O)(=O)N(C)c3ccccc3)cc2)sc2c1CCN(C(C)C)C2 | i | u | -1% | u | -4% | 15µM*
Cc1ccc(N(CC(=O)Nc2ccc(S(=O)(=O)N3CCOCC3)cc2)S(C)(=O)=O)cc1C | i | 3% | 1% | 23µM* | 0% | 2%
O=C(CSc1ccccc1)Nc1nnc(C2CC2)s1 | i | -15% | 5% | i | 12% | 2%
O=C(CSc1oc(-c2ccc(F)cc2)nc1S(=O)(=O)c1ccccc1)NC1CCCCC1 | i | x | x | i | x | x
CSc1nc(-c2ccc(N(C)C)cc2)c(C#N)c(=O)n1C | i | 7.3µM* | -1% | i | 3% | 12µM*
O=C1C=C(Nc2ccccc2)C(=O)c2ccccc21 | u | u | u | u | 15µM* | 4%
O=C(Nc1ccc2oc(-c3cc(Br)ccc3Cl)nc2c1)c1ccc2ccccc2c1 | i | x | x | i | x | x
OCCCNc1ccccc1 | x | -3% | x | x | x | 0%
Cc1cs/c(=N\N=C\c2ccccc2)n1Cc1ccco1 | u | -4% | 2% | 16µM* | 0% | u
COc1cc(C(=O)Oc2ccccc2/C=N/NC(=O)c2ccc(Cl)cc2)cc(OC)c1OC | 5.2µM* | u | u | u | u | u
COc1ccc(/C=N/NC(=O)CCSc2nc3ccccc3s2)cc1OC | i | u | -4% | i | -3% | u
COc1ccccc1NC(=O)COC(=O)CCC(=O)c1cccs1 | i | 3% | 8% | i | 5% | -1%
CC(=O)Nc1cccc(-c2ccnc3c2CC(C)(C(=O)NCc2cccs2)O3)c1 (configuration not stated) | 3.3µM* | x | 1.6µM* | i | u | x
